What all share (test): DAPPL (digital affinity profiling via proximity ligation, sequencing); 10 mM Tris-HCl pH 7.5, 50 mM NaCl, 1 mM DTT, 4% glycerol, room temperature, 30 min; GST-TFs on glutathione beads, 16-mer random dsDNA library, 0.1% formaldehyde crosslink after washing; high values mean tight binding
Test [1] has as its target T1, FLI1 (Homo sapiens, UniProt Q01543 1-452).
T1 sequence: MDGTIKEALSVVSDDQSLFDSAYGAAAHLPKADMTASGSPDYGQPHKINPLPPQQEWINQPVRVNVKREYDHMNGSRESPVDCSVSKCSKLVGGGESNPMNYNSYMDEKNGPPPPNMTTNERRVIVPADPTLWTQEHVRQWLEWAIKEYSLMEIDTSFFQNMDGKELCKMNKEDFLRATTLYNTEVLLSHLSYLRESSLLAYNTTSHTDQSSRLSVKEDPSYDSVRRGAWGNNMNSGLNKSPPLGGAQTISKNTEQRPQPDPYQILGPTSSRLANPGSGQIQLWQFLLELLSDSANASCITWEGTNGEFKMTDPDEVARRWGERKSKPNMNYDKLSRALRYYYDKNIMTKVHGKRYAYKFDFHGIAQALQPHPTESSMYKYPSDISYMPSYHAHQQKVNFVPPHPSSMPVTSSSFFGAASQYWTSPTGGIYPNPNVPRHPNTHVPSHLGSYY
As to conditions: protein: recombinant; tags: N-terminal GST; dsDNA, one strand shown. In a few lines:
(§1)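 Beads coated with glutathione captured GST-fused human transcription factors that had been expressed in yeast, and the factors were then given DNA barcodes and pooled with a tag-only sample. The pools were incubated with 200 nmole of a random double-stranded 16-mer DNA library in Tris/NaCl/DTT/glycerol buffer for 30 min at room temperature, washed, crosslinked with 0.1% formaldehyde and proximity-ligated with BsaI/T4 ligase at 37 °C for 1 h. PCR amplification and Illumina NextSeq500 sequencing came last. Binding signal is each hexamer's read frequency for a factor divided by its frequency for the tag-only sample.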

In test [2] the target is T2, ELK1 (Homo sapiens, UniProt P19419 1-428).
T2 sequence: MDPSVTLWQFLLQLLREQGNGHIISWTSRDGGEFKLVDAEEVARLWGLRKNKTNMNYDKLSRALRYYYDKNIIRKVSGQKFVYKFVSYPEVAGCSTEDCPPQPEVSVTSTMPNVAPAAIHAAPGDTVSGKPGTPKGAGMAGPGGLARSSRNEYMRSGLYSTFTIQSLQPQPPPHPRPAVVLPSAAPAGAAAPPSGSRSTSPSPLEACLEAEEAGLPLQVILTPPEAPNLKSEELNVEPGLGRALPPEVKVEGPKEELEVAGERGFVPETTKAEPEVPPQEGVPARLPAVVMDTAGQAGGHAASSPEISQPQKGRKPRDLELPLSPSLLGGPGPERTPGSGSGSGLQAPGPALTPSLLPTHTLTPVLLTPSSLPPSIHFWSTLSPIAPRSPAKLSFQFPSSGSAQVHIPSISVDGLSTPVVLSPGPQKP
As to conditions: protein: recombinant; tags: N-terminal GST; dsDNA, one strand shown. In a few lines:
as §1

Test [3] addresses T3, GABPA (Homo sapiens, UniProt Q06546 1-454).
T3 sequence: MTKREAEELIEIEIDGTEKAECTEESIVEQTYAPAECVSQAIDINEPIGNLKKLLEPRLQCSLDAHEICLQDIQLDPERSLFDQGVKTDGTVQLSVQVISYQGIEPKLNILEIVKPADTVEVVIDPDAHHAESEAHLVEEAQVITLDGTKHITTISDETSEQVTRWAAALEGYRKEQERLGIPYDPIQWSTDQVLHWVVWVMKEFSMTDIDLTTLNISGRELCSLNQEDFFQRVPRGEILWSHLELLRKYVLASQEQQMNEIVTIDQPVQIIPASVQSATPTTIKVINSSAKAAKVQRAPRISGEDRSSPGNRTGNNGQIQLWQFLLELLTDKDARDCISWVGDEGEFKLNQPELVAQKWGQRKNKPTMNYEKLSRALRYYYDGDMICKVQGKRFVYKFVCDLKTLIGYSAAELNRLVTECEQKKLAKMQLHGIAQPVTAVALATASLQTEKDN
The settings on record: protein: recombinant; tags: N-terminal GST; dsDNA, one strand shown. In a few lines:
as §1

Test [4] concerns the target T4, ERG (Homo sapiens, UniProt P11308 1-479).
T4 sequence: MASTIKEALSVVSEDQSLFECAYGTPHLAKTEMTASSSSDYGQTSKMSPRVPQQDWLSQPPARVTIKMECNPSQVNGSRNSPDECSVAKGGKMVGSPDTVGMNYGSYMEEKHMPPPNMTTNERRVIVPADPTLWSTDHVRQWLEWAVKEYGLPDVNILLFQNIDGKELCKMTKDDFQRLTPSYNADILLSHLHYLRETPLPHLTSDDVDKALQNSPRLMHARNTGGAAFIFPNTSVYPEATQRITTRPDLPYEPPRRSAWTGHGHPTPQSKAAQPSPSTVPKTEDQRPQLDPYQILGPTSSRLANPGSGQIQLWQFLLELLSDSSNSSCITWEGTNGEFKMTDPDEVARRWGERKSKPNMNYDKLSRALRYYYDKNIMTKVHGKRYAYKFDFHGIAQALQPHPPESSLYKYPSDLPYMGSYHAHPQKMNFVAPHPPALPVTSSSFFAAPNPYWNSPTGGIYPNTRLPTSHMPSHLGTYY
As to conditions: protein: recombinant; tags: N-terminal GST; dsDNA, one strand shown. A digest of the protocol:
as §1

Test [5] addresses ELF1 (Homo sapiens, UniProt P32519 1-619). As to conditions: protein: recombinant; tags: N-terminal GST; dsDNA, one strand shown. A digest of the protocol:
as §1

The target in test [6] is T5, EHF (Homo sapiens, UniProt Q9NZC4 1-300).
T5 sequence: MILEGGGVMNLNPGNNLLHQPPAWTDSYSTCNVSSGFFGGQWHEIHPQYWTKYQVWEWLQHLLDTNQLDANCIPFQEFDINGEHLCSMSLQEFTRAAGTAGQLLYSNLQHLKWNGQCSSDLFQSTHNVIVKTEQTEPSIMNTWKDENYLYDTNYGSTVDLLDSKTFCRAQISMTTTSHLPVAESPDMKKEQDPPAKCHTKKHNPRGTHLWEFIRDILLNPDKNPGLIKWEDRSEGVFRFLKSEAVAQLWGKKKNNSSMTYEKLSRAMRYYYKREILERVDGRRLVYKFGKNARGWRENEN
As to conditions: protein: recombinant; tags: N-terminal GST; dsDNA, one strand shown. In a few lines:
as §1

Test [7] deals with SPI1 (Homo sapiens, UniProt P17947 1-270). As to conditions: protein: recombinant; tags: N-terminal GST; dsDNA, one strand shown. A digest of the protocol: as §1
The target of test [8] is SPIB (Homo sapiens, UniProt Q01892 1-262). The settings on record: protein: recombinant; tags: N-terminal GST; dsDNA, one strand shown. In a few lines:
as §1

For test [9], the target named is T6, ELK3 (Homo sapiens, UniProt P41970 1-407).
T6 sequence: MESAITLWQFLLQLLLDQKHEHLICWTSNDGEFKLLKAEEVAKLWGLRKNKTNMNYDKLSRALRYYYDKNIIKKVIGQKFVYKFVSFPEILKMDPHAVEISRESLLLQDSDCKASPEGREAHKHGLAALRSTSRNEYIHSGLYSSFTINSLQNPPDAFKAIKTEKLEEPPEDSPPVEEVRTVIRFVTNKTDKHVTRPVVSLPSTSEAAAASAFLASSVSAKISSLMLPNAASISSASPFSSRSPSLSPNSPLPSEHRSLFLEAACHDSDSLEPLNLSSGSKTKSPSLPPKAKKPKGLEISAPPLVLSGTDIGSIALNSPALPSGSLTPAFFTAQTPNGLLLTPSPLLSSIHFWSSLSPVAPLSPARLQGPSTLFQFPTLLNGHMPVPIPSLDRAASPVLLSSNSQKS
The settings on record: protein: recombinant; tags: N-terminal GST; dsDNA, one strand shown. In a few lines:
as §1

Test [10] deals with T7, FEV (Homo sapiens, UniProt Q99581 1-238).
T7 sequence: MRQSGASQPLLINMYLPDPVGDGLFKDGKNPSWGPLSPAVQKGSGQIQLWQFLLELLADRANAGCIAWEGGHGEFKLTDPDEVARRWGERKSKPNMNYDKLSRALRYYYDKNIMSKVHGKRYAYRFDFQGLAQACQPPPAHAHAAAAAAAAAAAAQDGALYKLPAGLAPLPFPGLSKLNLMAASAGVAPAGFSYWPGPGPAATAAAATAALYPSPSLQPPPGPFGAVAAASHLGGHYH
The settings on record: protein: recombinant; tags: N-terminal GST; dsDNA, one strand shown. In a few lines: as §1

In test [11] the target is ETV5 (Homo sapiens, UniProt P41161 1-510). As to conditions: protein: recombinant; tags: N-terminal GST; dsDNA, one strand shown. A digest of the protocol: as §1
Chain of ETV5 (P41161 whole entry): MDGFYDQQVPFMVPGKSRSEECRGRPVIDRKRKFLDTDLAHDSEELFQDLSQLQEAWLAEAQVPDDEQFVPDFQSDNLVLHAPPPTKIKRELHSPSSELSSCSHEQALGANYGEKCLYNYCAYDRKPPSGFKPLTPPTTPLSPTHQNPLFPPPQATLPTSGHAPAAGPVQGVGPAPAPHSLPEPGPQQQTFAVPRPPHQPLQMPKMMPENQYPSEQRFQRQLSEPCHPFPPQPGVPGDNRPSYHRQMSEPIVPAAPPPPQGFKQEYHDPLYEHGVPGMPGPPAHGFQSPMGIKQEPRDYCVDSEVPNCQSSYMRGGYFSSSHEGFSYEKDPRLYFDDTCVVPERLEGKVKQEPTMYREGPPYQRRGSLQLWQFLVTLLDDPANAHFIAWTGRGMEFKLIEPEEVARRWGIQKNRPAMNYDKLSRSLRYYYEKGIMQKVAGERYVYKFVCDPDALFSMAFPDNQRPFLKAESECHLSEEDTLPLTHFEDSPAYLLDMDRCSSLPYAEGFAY
In test [12] the target is HSF1 (Homo sapiens, UniProt Q00613 1-529). The settings on record: protein: recombinant; tags: N-terminal GST; chain copies: 3; dsDNA, one strand shown. In a few lines:
as §1

Test [13] addresses T8, SPIC (Homo sapiens, UniProt Q8N5J4 1-248).
T8 sequence: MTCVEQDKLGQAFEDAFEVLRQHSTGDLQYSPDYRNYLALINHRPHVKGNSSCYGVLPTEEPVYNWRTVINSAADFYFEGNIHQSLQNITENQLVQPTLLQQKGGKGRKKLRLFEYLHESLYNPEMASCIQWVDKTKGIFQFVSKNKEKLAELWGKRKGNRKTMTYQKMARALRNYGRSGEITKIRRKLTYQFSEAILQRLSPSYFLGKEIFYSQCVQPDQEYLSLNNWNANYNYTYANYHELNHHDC
The settings on record: protein: recombinant; tags: N-terminal GST; dsDNA, one strand shown. In a few lines: as §1

The target in test [14] is ELF4 (Homo sapiens, UniProt Q99607 1-663). The settings on record: protein: recombinant; tags: N-terminal GST; dsDNA, one strand shown. A digest of the protocol: as §1
Chain of ELF4 (Q99607 whole entry): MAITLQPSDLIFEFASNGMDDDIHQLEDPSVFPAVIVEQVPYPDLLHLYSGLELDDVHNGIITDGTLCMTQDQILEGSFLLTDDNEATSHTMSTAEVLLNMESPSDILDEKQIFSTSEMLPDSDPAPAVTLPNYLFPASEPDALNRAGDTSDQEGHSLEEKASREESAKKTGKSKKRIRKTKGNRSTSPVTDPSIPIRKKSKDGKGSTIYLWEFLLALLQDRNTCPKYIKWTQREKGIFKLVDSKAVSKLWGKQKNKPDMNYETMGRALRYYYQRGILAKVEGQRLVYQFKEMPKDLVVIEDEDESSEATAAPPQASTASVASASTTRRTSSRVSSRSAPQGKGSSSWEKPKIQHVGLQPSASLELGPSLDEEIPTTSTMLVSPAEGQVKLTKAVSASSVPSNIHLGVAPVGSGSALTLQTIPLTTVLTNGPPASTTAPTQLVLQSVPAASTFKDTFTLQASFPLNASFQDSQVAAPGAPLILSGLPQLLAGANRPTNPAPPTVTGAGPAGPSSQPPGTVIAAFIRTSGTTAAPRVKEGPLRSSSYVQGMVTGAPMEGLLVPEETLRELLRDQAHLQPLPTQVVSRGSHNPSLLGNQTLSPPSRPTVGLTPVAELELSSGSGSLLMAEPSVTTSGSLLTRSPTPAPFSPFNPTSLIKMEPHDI
Test [15] deals with T9, ELF3 (Homo sapiens, UniProt P78545 1-371).
T9 sequence: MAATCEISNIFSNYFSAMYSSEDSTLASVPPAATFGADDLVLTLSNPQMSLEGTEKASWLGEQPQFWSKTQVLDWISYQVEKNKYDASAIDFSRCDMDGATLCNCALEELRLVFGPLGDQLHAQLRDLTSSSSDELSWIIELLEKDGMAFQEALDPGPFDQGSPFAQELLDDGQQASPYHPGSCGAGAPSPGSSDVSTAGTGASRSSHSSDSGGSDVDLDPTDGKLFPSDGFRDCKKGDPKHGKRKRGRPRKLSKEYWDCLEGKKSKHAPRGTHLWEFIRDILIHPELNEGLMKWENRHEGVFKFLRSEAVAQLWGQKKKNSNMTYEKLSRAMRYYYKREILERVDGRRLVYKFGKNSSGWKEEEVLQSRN
The settings on record: protein: recombinant; tags: N-terminal GST; dsDNA, one strand shown. In a few lines: as §1

For test [16], the target named is CRX (Homo sapiens, UniProt O43186 1-299). As to conditions: protein: recombinant; tags: N-terminal GST; dsDNA, one strand shown. In a few lines:
as §1

Test [17] concerns the target ETV1 (Homo sapiens, UniProt P50549 1-477). As to conditions: protein: recombinant; tags: N-terminal GST; dsDNA, one strand shown. In a few lines: as §1
Test [18] concerns the target T10, ETV2 (Homo sapiens, UniProt O00321 1-342).
T10 sequence: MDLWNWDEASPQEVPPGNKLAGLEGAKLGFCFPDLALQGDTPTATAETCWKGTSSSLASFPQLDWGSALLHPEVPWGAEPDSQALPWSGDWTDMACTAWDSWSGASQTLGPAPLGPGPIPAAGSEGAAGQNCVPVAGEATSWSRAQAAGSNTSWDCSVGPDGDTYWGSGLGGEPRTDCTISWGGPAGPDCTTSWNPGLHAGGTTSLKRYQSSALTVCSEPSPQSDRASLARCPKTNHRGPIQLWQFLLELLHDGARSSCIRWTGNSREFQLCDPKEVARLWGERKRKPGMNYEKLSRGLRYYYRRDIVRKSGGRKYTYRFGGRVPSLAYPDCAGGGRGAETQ
As to conditions: protein: recombinant; tags: N-terminal GST; dsDNA, one strand shown. A digest of the protocol:
as §1

Chain of SPIB (Q01892 whole entry): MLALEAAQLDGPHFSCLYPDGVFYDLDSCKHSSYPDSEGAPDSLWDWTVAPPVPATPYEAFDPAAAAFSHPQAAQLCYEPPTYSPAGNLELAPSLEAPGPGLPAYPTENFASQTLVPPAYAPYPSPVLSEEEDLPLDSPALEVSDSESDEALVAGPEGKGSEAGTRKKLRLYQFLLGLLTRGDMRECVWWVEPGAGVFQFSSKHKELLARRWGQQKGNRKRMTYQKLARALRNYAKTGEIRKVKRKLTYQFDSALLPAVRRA
Chain of HSF1 (Q00613 whole entry): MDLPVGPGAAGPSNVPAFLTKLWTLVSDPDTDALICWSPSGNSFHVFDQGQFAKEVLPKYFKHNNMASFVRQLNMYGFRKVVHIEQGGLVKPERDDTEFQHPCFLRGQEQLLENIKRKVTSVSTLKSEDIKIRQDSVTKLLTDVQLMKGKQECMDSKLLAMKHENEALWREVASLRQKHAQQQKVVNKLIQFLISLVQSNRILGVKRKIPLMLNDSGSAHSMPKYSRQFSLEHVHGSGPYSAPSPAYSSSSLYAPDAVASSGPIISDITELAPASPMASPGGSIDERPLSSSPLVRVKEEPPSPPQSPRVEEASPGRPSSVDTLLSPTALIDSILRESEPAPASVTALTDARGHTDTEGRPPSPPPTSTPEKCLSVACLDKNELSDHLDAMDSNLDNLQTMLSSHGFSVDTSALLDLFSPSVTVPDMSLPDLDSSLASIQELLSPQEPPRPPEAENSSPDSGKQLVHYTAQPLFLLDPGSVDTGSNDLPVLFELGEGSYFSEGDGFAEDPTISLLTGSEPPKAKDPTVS
Chain of ETV1 (P50549 whole entry): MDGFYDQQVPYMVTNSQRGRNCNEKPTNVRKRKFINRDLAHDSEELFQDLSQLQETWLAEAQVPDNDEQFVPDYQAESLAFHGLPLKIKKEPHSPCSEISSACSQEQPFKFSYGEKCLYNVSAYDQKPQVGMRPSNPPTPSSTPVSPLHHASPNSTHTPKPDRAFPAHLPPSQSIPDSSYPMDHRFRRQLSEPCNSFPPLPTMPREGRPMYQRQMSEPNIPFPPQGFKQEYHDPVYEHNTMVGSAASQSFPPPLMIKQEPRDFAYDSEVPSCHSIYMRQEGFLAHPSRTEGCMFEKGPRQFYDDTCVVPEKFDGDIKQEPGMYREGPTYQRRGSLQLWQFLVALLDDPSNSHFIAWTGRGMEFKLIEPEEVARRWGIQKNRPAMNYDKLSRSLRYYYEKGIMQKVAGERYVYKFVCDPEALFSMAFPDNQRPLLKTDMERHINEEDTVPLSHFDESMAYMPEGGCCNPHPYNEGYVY
Chain of ELF1 (P32519 whole entry): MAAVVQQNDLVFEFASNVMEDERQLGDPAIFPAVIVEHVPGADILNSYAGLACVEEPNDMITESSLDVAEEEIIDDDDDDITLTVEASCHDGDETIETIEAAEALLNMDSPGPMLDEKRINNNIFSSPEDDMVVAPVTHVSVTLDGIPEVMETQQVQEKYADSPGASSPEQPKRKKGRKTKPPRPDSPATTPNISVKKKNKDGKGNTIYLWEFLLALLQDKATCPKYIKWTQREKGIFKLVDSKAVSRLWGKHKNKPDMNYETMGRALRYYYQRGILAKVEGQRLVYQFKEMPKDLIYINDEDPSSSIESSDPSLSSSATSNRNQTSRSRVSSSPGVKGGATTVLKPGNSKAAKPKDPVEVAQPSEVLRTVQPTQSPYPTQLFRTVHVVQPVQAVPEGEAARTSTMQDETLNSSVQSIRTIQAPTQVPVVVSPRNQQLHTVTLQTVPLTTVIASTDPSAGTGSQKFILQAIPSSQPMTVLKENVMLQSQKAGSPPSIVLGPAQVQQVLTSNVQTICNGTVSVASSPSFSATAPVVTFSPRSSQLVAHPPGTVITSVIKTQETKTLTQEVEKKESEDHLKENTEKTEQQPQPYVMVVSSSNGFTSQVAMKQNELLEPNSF
Chain of CRX (O43186 whole entry): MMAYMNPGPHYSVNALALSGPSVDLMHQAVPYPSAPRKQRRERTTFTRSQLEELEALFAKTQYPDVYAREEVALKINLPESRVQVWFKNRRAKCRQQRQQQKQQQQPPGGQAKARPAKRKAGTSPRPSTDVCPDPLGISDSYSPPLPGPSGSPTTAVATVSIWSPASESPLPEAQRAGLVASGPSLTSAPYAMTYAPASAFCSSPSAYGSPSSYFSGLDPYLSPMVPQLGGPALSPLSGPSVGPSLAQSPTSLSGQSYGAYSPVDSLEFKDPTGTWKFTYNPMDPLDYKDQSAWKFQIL

For the sequence CAAGTA, the binding signal in test [1] was 1.09 fold enrichment (6-mer frequency, TF over GST control); in test [2], 1.06 fold enrichment (6-mer frequency, TF over GST control); in test [3], 1.19 fold enrichment (6-mer frequency, TF over GST control); in test [4], 1.03 fold enrichment (6-mer frequency, TF over GST control); in test [5], 1.03 fold enrichment (6-mer frequency, TF over GST control); in test [6] it was 1.1 fold enrichment (6-mer frequency, TF over GST control). The binding signal is 1.07 fold enrichment (6-mer frequency, TF over GST control) in [7]; 1.01 fold enrichment (6-mer frequency, TF over GST control) in test [8]; 1.17 fold enrichment (6-mer frequency, TF over GST control) in [9]; 1.04 fold enrichment (6-mer frequency, TF over GST control) in test [10]; 1.11 fold enrichment (6-mer frequency, TF over GST control) in test [11]; 1.02 fold enrichment (6-mer frequency, TF over GST control) in test [12]. The binding signal in test [13] was 1.09 fold enrichment (6-mer frequency, TF over GST control); in [14] it was 1.16 fold enrichment (6-mer frequency, TF over GST control); in test [15], 1.28 fold enrichment (6-mer frequency, TF over GST control); in test [16], 1.08 fold enrichment (6-mer frequency, TF over GST control); in test [17], 1.03 fold enrichment (6-mer frequency, TF over GST control).
For the sequence GGAACA, the binding signal in test [1] was 1.06 fold enrichment (6-mer frequency, TF over GST control); in test [2], 1.09 fold enrichment (6-mer frequency, TF over GST control); in [4], 1.16 fold enrichment (6-mer frequency, TF over GST control); in test [5], 1.02 fold enrichment (6-mer frequency, TF over GST control); in [6], 1.12 fold enrichment (6-mer frequency, TF over GST control); in [7] it was 1.15 fold enrichment (6-mer frequency, TF over GST control). For the same sequence, the binding signal was 1.18 fold enrichment (6-mer frequency, TF over GST control) in [8]; 1.12 fold enrichment (6-mer frequency, TF over GST control) in test [9]; 1.01 fold enrichment (6-mer frequency, TF over GST control) in [10]; 1.16 fold enrichment (6-mer frequency, TF over GST control) in [11]; 1.32 fold enrichment (6-mer frequency, TF over GST control) in [12]; 1.1 fold enrichment (6-mer frequency, TF over GST control) in test [13]. Further, the binding signal in [14] was 1 fold enrichment (6-mer frequency, TF over GST control); in test [18], 1.11 fold enrichment (6-mer frequency, TF over GST control); in test [15] it was 1.09 fold enrichment (6-mer frequency, TF over GST control); in [17], 1.08 fold enrichment (6-mer frequency, TF over GST control).

Source of the values: paper PMC7862700, “An all-to-all approach to the identification of sequence-specific readers for epigenetic DNA modifications on cytosine”.
